According to PubChem BioAssay AID743314 (Broad Institute, 2014):
Potency and affinity values are given separately. Records with an inconclusive call do not appear. Active and inactive are the calls of the source.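 Rule for the calls: active = fitted half-maximal concentration no higher than twice the top tested dose, in every repeat run; inconclusive = repeat runs disagree, poor fit, or flat partial inhibition; inactive = the rest.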

Target: Endoplasmic reticulum aminopeptidase 1 (Homo sapiens) (UniProt Q9NZ08)
Test: inhibition of human ERAP1 enzyme activity – biochemical, cherry-pick, set 2, plate reader, dose response (AID 743314);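 note: 0% = neutral control wells and -100% = L-leucinethiol positive control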
Conditions: Recombinant ERAP1, Leu-AMC fluorescence, 60 min; series mostly up to 11 µM; activity change, negative = inhibition: at the top concentration

Endoplasmic reticulum aminopeptidase 1 (Homo sapiens), sequence (Q9NZ08 whole entry, looked up): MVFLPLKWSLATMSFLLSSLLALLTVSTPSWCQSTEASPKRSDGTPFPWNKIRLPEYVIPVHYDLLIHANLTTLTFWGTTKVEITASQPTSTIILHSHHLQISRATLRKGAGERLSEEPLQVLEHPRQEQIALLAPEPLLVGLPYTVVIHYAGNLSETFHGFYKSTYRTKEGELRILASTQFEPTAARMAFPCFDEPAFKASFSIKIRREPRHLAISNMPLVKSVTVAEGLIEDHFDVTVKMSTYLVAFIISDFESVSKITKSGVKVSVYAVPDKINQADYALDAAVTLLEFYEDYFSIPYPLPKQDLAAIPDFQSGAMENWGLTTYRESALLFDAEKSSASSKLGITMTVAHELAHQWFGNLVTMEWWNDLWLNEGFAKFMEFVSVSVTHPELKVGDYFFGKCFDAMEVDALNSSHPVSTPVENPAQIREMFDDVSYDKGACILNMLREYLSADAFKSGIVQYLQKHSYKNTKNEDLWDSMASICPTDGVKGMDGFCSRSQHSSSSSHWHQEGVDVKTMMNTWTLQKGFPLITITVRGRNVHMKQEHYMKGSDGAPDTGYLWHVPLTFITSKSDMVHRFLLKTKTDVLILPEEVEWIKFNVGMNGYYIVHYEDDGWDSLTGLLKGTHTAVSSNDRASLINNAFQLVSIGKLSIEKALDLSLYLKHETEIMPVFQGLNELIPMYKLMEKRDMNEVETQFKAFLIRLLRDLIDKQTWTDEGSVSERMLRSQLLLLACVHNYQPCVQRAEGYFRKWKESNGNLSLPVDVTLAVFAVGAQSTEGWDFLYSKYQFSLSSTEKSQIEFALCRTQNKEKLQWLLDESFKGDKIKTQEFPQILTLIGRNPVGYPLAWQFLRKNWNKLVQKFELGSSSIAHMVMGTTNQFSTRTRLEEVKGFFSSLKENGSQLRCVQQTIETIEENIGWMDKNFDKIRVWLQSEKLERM

| SMILES | activity change, negative = inhibition |
| --- | --- |
| CN(CC(=O)Nc1ccccc1C(F)(F)F)C(=O)CSc1nnc(-c2ccncc2)n1C | 14.9% (inactive) |
| CC(=O)Nc1ccc2nc(NC(=O)CN3CCOCC3)sc2c1 | 9.19% (inactive) |
| COc1ccc(CCOC(=O)CNC(=O)c2ccc(Cl)cc2Cl)cc1 | 12.7% (inactive) |
| COCc1cn(CC[C@@H]2CC[C@H](NC(=O)CCN3CCCCC3)[C@H](CO)O2)nn1 | 19.3% (inactive) |
| COc1ccccc1OCCNC(=O)C1CCCCC1 | 1.14% (inactive) |
| CS(=O)(=O)N(CC(=O)N1CCOCC1)c1cccc(Cl)c1 | -6.98% (inactive) |
| C[C@@H]1CN([C@@H](C)CO)C(=O)c2cccc(NC(=O)Nc3ccc(C(F)(F)F)cc3)c2O[C@H]1CN(C)C | 29% (inactive) |
| O=C(CNC(=O)OCc1ccccc1)Nc1ccc(F)cc1 | -11.2% (inactive) |
| CCc1ccccc1NC(=O)CCC(=O)N1CCN(C(C)=O)CC1 | 7.38% (inactive) |
| CCN(Cc1ccc(OC)c(F)c1)C(=O)C1CCCO1 (stereo not drawn) | -14.1% (inactive) |
| CNc1cncc(-c2cccc(C(=O)N(C)C)c2)n1 | -17.7% (inactive) |
| CCOc1ccc(OCCCC(=O)N2CCN(S(=O)(=O)c3ccc(Cl)cc3)CC2)cc1 | 7.04% (inactive) |
| COc1ccc(NC(=O)Nc2ccc3c(c2)C(=O)N([C@@H](C)CO)C[C@H](C)[C@H](CN(C)Cc2ccc(C(=O)O)cc2)OCCCC[C@H](C)O3)cc1 | 48.4% (inactive) |
| C[C@@H]1CN([C@H](C)CO)C(=O)c2cccc(NC(=O)Nc3ccc(C(F)(F)F)cc3)c2O[C@@H]1CN(C)C | 40.4% (inactive) |
| CC(C)[C@H](NC(N)=O)C(=O)NNC(=O)COc1cccc(C(F)(F)F)c1 | -4.59% (inactive) |
| Cc1cc(S(=O)(=O)c2cc3ccc(O)c(C)c3oc2=O)ccc1F | -4.67% (inactive) |
| Cc1ccc(S(=O)(=O)N(C)C[C@@H]2Oc3ccc(NC(=O)c4ccncc4)cc3C(=O)N([C@H](C)CO)C[C@H]2C)cc1 | 22.3% [at 10 µM] (inactive) |
| CN(c1ccccc1)S(=O)(=O)c1cc(C(=O)OCC(=O)N2CCN(C(=O)c3ccco3)CC2)ccc1Cl | -3.85% (inactive) |
| CN1CCN(S(=O)(=O)c2cccc(C(=O)N(C)CC(=O)Nc3ccc(F)c(F)c3F)c2)CC1 | 3.77% (inactive) |

| SMILES | activity change, negative = inhibition |
| --- | --- |
| CCOC(=O)c1[nH]c2ccc(Br)cc2c1NC(=O)CCN1CCOCC1 | 13.7% (inactive) |
| COc1ccc(CCC(=O)NC2CCCc3ccccc32)cc1OC (stereo not drawn) | -13.1% (inactive) |
| Cc1ccc(NC(=O)C2CCN(C(=O)c3cccs3)CC2)c(C)c1 | -4.73% (inactive) |
| Cc1nc2cc(NC(=O)C3COc4ccccc4O3)ccc2s1 (stereo not drawn) | -0.647% (inactive) |
| O=C(COC(=O)c1ccc(CO)cc1)Nc1ccc2ccccc2c1 | 1.79% (inactive) |
| C[C@@H]1CN([C@@H](C)CO)C(=O)c2cccc(NC(=O)c3cnccn3)c2O[C@H]1CN(C)Cc1ccc(Cl)c(Cl)c1 | 17.8% (inactive) |
| N#Cc1c(NC(=O)c2cccc(S(=O)(=O)Nc3ccc(C(=O)O)cc3)c2)sc2c1CCCC2 | -7.29% (inactive) |
| CC(C)c1ccc(OC(=O)c2cccc(S(=O)(=O)N3CCN(C)CC3)c2)cc1 | -4.13% (inactive) |
| CNC[C@H]1Oc2c(NC(=O)Nc3ccc(F)cc3)cccc2C(=O)N([C@@H](C)CO)C[C@@H]1C | 40% (inactive) |
| O=C(CC1CC1)N1[C@@H](CO)[C@@H](c2ccccc2)C12CN(Cc1cc(F)ccc1F)C2 | 14% (inactive) |
| CN(C)C(=O)[C@H]1[C@H](CO)[C@H]2Cn3c(cccc3=O)[C@@H]1N2CC1CCCC1 | 31.6% (inactive) |
| CC(=O)N1CC[C@@H]2[C@H]1c1cc(-c3ccc(C#N)cc3)ccc1N(C)[C@H]2CO | -3.73% (inactive) |
| O=c1cc(CN2CCN(Cc3ccccc3)CC2)c2ccc(O)cc2o1 | 273% (inactive) |
| C[C@@H]1CN([C@@H](C)CO)C(=O)Cc2cc(NC(=O)Nc3cccc4ccccc34)ccc2O[C@H]1CN(C)Cc1ccc(C(=O)O)cc1 | 17.1% (inactive) |
| CCCCC1CCC(C(=O)OC(C)C(=O)Nc2ccc(NC(C)=O)cc2)CC1 (stereo not drawn) | -2.34% (inactive) |
| COc1ccccc1-c1cn(CC[C@H]2CC[C@H](NS(=O)(=O)c3ccccc3C)[C@@H](CO)O2)nn1 | 20.2% (inactive) |
| CCN(CC)CCNC(=O)c1ccc(NC(=O)c2ccc(-n3cncn3)c([N+](=O)[O-])c2)cc1 | -9.89% (inactive) |
| O=C(c1ccccc1)N1CC(=O)N2[C@H](CO)[C@@H](c3ccc(-c4ccccc4)cc3)[C@H]2C1 | 33% (inactive) |
| N#Cc1c(N)n(CCNC(=O)c2ccccc2)c2nc3ccccc3nc12 | 46.6% (inactive) |
